According to the supplement of paper PMC8975748:
Structures can show the parent of a compound that is named as a salt.

These compounds were tested on Saccharomyces cerevisiae BY4741 SeMeCo community (assay: z-score of subpopulation abundance vs DMSO median, subpopulation auxotrophic for HLM; higher = larger share of this subpopulation than in DMSO controls). Settings: 10 µM; 24 h; SM minimal medium; subpopulation (auxotrophy): HLM.
How it was run: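 Scoring was based on each subpopulation's abundance, expressed as a z-score against the vehicle-well median. A Saccharomyces cerevisiae BY4741 community with four plasmids, each restoring one auxotrophy and encoding a distinct fluorescent protein, was pre-grown overnight to OD600 1.0, diluted to 0.3, and added at 70 µl to 384-well plates acoustically predosed with library drugs (10 µM final). It then grew 24 h in minimal SM medium before paraformaldehyde fixation and automated confocal microscopy, with single-auxotroph fluorescent strains setting thresholds and autofluorescence correction.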

SMILES | z-score of subpopulation abundance
CC1=Nc2ccc(Cl)cc2S(=O)(=O)N1 [Diazoxide] | -1.55
O=C(O)c1cc(O)c2c(c1)[C@H]([C@H]1c3cc(C(=O)O)cc(O)c3C(=O)c3c(O[C@@H]4O[C@H](CO)[C@@H](O)[C@H](O)[C@H]4O)cccc31)c1cccc(O[C@@H]3O[C@H](CO)[C@@H](O)[C@H](O)[C@H]3O)c1C2=O [Sennoside A] | -1.24
Oc1ccc([C@H]2COc3cc(O)ccc3C2)cc1 [Equol] | -0.88
COc1ccc2cc(CCC(C)=O)ccc2c1 [Nabumetone] | -0.91
CO/N=C(\C(=O)N[C@@H]1C(=O)N2C(C(=O)O)=C(CSc3nc(=O)c(O)nn3C)CS[C@H]12)c1csc(N)n1 [Ceftriaxone Sodium Trihydrate] | 0.5
CO/N=C(\C(=O)N[C@@H]1C(=O)N2C(C(=O)OC(C)OC(C)=O)=C(COC(N)=O)CS[C@H]12)c1ccco1 (stereo partly specified) [Cefuroxime axetil] | -0.11
CNCCCN1c2ccccc2CCc2ccccc21 [Desipramine Hydrochloride] | -0.1
CCCCCOc1ccccc1/C(=C\SC)n1ccnc1 [Neticonazole Hydrochloride] | 23.8
CC(C(=O)O)c1ccc2c(c1)[nH]c1ccc(Cl)cc12 (stereo unspecified) [Carprofen] | 0.84
CCC(C)n1ncn(-c2ccc(N3CCN(c4ccc(OCC5COC(Cn6cncn6)(c6ccc(Cl)cc6Cl)O5)cc4)CC3)cc2)c1=O (stereo unspecified) [Itraconazole] | 12.5
C=CCN1CCCC1CNC(=O)c1cc2nn[nH]c2cc1OC (stereo unspecified) [Alizapride HCl] | -0.44
